Assay results taken from PubChem BioAssay (NCATS).
Inconclusive results are not listed. Activity calls are given as the source filed them. Calls come from the whole dose curve; as a rule, active = well fitted curve in the direction sought with a large enough effect; inconclusive = small, poorly fitted or top-dose-only effect, or another doubt; inactive = no such curve, though single readings can be large; an effect the other way counts as inactive or inconclusive.

Key:
[1] = qHTS of pediatric cancer cell lines to identify multiple opportunities for drug repurposing: Primary screen for DAOY cells (AID 1347090); note: nearly all actives have a fitted effect of over 55% in size
Procedure, shortened: (§1)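 Eight- or eleven-point concentration series, 48 h treatment at 37 degrees C in growth media; readout CellTiter-Glo luminescence. Potency and efficacy were taken from the concentration-response curves.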

[2] = qHTS of pediatric cancer cell lines to identify multiple opportunities for drug repurposing: Primary screen for SJ-GBM2 cells (AID 1347091)
Procedure, shortened: as §1

[3] = qHTS of pediatric cancer cell lines to identify multiple opportunities for drug repurposing: Primary screen for A673 cells (AID 1347092); note: nearly all actives have a fitted effect of over 45% in size
Procedure, shortened: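 A673 cells (500-1,000 cells/well in growth media) were pre-incubated 5 h at 37 degrees C, then exposed to compounds for 48 h. Viability was read as CellTiter-Glo luminescence; concentration-response curves came directly from the primary screen.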

[4] = qHTS of pediatric cancer cell lines to identify multiple opportunities for drug repurposing: Primary screen for SK-N-MC cells (AID 1347093)
Procedure, shortened: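 Metabolically active cells were quantified by ATP-dependent luminescence (CellTiter-Glo, 15 min at room temperature) following 48 h treatment. Cells had been plated at 500-1,000 per well and settled for 5 h beforehand.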

[5] = qHTS of pediatric cancer cell lines to identify multiple opportunities for drug repurposing: Primary screen for BT-37 cells (AID 1347094)
Procedure, shortened: (§2)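 Quantitative HTS format: each compound titrated (MIPE 11 points from 0.78 nM, NPC 8 points from 0.59 nM) onto cells plated 5 hours earlier. After 48 h at 37 degrees C, CellTiter-Glo luminescence was recorded.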

[6] = qHTS of pediatric cancer cell lines to identify multiple opportunities for drug repurposing: Primary screen for NB-EBc1 cells (AID 1347095)
Procedure, shortened: as §2

[7] = qHTS of pediatric cancer cell lines to identify multiple opportunities for drug repurposing: Primary screen for U-2 OS cells (AID 1347096); note: nearly all actives have a fitted effect of over 50% in size
Procedure, shortened: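 Cells (500-1,000/well) in growth media were settled 5 h at 37 degrees C, then given compounds for 48 h. Viability was read as CellTiter-Glo luminescence. Primary runs used MIPE at 11 points (0.78 nM-46 µM) and NPC at 8 points (0.59 nM-46 µM); follow-ups used 11 points.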

[8] = qHTS of pediatric cancer cell lines to identify multiple opportunities for drug repurposing: Primary screen for Saos-2 cells (AID 1347097); note: nearly all actives have a fitted effect of over 40% in size
Procedure, shortened: as §2

[9] = qHTS of pediatric cancer cell lines to identify multiple opportunities for drug repurposing: Primary screen for SK-N-SH cells (AID 1347098); note: nearly all actives have a fitted effect of over 65% in size
Procedure, shortened: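 Cells (500-1,000/well) rested 5 h, then received compounds for 48 h; metabolically active cells were measured by CellTiter-Glo luminescence. Final concentrations spanned up to 46 µM (MIPE, 11-point) or 0.59 nM-46 µM (NPC, 8-point) in primary screens, 11-point in follow-ups.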

[10] = qHTS of pediatric cancer cell lines to identify multiple opportunities for drug repurposing: Primary screen for TC32 cells (AID 1347089); note: nearly all actives have a fitted effect of over 60% in size
Procedure, shortened: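 Luminescent CellTiter-Glo read-out of metabolically active TC32 cells after 48 h compound exposure. Primary: MIPE 11-point, 0.78 nM–46 µM; NPC 8-point, 0.59 nM–46 µM. Confirmatory: 11-point dilutions.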

Measured: Potency
Potency is the fitted concentration of half-maximal effect.

Clc1ccc(C2(c3ccc(-c4cn[nH]c4)cc3)CCNCC2)cc1
active: [1] 23.5 µM | [2] 5.26 µM | [3] 18.7 µM | [4] 6.62 µM | [6] 16.6 µM | [8] 4.18 µM | [9] 24.1 µM
inactive: [5] | [7]

CC(=O)OCC(=O)[C@@]1(O)CC[C@H]2[C@@H]3CCC4=CC(=O)C=C[C@]4(C)[C@@H]3[C@@H](O)C[C@@]21C
inactive: [10] | [1] | [2] | [3] | [4] | [5] | [6] | [7] | [8] | [9]

CN[C@@H]1CN(c2ccc3c(=O)c(C(=O)O)cn(-c4nccs4)c3n2)C[C@@H]1OC
active: [10] 12.8 µM | [1] 8.12 µM | [2] 1.15 µM | [4] 1.29 µM | [5] 3.35 µM | [9] 9.37 µM
inactive: [7] | [8]

CN1CCC[C@H]1CCO[C@](C)(c1ccccc1)c1ccc(Cl)cc1
inactive: [10] | [2] | [5] | [7]
active: [4] 20.9 µM

COc1c(C)cnc(Cn2cnc3c(Cl)nc(N)nc32)c1C
inactive: [8]
active: [10] 1.17 µM | [2] 0.296 µM | [4] 0.132 µM | [6] 0.118 µM | [9] 0.341 µM

CC(C)(O)CC(=O)NCCn1ccc2ncnc(Nc3ccc(Oc4cccc(C(F)(F)F)c4)c(Cl)c3)c21
active: [1] 0.469 µM | [3] 0.372 µM | [5] 24.3 µM | [9] 1.21 µM
inactive: [10] | [7]

Oc1cc(O)cc(C=Cc2ccc(O)c(O)c2)c1
inactive: [1] | [2] | [7]
active: [3] 18.7 µM | [4] 5.26 µM | [6] 4.18 µM | [8] 5.26 µM

Cc1cc(OCCCS(C)(=O)=O)cc(C)c1-c1cccc(COc2ccc3c(c2)OC[C@H]3CC(=O)O)c1
active: [1] 18.7 µM | [2] 26.4 µM | [8] 33.2 µM
inactive: [10] | [7] | [9]

NC(=O)c1nnn(Cc2cc(Cl)c(C(=O)c3ccc(Cl)cc3)c(Cl)c2)c1N
inactive: [10] | [7]
active: [2] 18.7 µM | [4] 23.5 µM | [8] 23.5 µM | [9] 30.4 µM

O=C(C=Cc1ccc(O)cc1)c1ccc(O)cc1O
inactive: [10]
active: [4] 37.2 µM | [8] 18.7 µM

CCCCC(F)(F)[C@@]1(O)CC[C@H]2[C@H](CC(=O)[C@@H]2CCCCCCC(=O)O)O1
inactive: [10] | [1] | [2] | [3] | [4] | [6] | [7] | [8]

CN1CC(=O)N2C(Cc3c([nH]c4ccccc34)[C@H]2c2ccc3c(c2)OCO3)C1=O (some centres undefined)
inactive: [10] | [1] | [2] | [3] | [4] | [5] | [7]

O=C(Nc1cccc(C(F)(F)F)c1)Nc1cc(S(=O)(=O)NC2CC2)ccc1-c1ccsc1
inactive: [10] | [7] | [9]
active: [2] 26.4 µM | [6] 23.5 µM | [8] 29.6 µM

CC(C)C[C@H](NC(=O)c1cc2ccccc2s1)C(=O)N1CCN(C(=O)[C@H](CO)NS(=O)(=O)c2ccc(Cl)cc2Cl)CC1
inactive: [10]
active: [2] 18.7 µM | [3] 23.5 µM | [4] 10.5 µM | [5] 15.3 µM | [6] 26.4 µM | [8] 14.8 µM

Cc1cc(-c2ncc(CC(=O)Nc3ccc(-c4cnccn4)cn3)cc2C)ccn1
active: [4] 16.6 µM
inactive: [10] | [2] | [7]

CC[C@@H]([C@H](C)O)n1ncn(-c2ccc(N3CCN(c4ccc(OCC5CO[C@@](Cn6cncn6)(c6ccc(F)cc6F)C5)cc4)CC3)cc2)c1=O (some centres undefined)
active: [2] 18.7 µM | [3] 18.7 µM | [4] 16.6 µM | [6] 20.9 µM | [8] 26.4 µM
inactive: [10] | [7] | [9]

CNc1nc(-c2ccc3c(N)n[nH]c3c2)cc(N2C[C@@H](C(=O)NC3CCCCC3)CC[C@@H]2C)n1
active: [2] 23.5 µM | [4] 4.18 µM
inactive: [10]

O=C(Nc1ncc(SCCN2CCCC2)s1)[C@]1(c2ccc(S(=O)(=O)C3CC3)cc2)C[C@@H]1C1CCCCC1
active: [2] 23.5 µM | [6] 26.4 µM | [7] 23.5 µM | [8] 33.2 µM
inactive: [10] | [9]

Clc1ccc(COC(Cn2ccnc2)c2ccc(Cl)cc2Cl)c(Cl)c1 (centres undefined)
inactive: [10] | [9]
active: [2] 18.7 µM | [3] 23.5 µM
